A selection: hits, their analogues and other compounds. The true share with any hit is near 5.7%.
AHR act – activates the human aryl hydrocarbon receptor. AHR-responsive luciferase reporter cells, luminescence. activation, % at 5 µM. 320,000 compounds, 2.5% hits. AID 2796; in the data active means activation above about 47%;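 further: 0% = vehicle wells and 100% = reference agonist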
hgDAF-12 ag – activates the H. glycines DAF-12 receptor ligand-binding domain; AID 687014; HEK293 GAL4-hgDAF12 UAS-luciferase reporter, agonist luminescence; normalized to butyrate control; 370,000 compounds, 1.8% hits; activation, % at 6.8 µM;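 active means activation above a cutoff set at the mean of all screened compounds plus 3 SD, cut at about 10% in these data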;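 further: 0% = DMSO wells and 100% = sodium butyrate wells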
DAX1 inh-1 – blocks DAX1 repression of SF-1 activated StAR promoter. inhibition, % at 6.8 µM. 370,000 compounds, 1.1% hits. HEK293T StAR-luciferase reporter, SF-1/DAX-1 repression relief. AID 652010;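 active means inhibition above the mean over all tested compounds plus 3 SD, cut at about 3.6% in these data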;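 further: 0% = DAX-1 cells with DMSO and 100% = cells lacking DAX-1 with DMSO; higher inhibition means more luminescence from relief of DAX-1 repression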
hcDAF12 agonist – H. contortus DAF-12 activation, primary screen | HEK293 hcDAF-12 lit1-tk-luc reporter, luminescence; 0% DMSO, 100% Δ7-dafachronic acid | activation, % at 6.8 µM | 370,000 compounds, 1.4% hits | AID 652067;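 active means activation above the mean of all tested compounds plus 3 SD, cut at about 5.5% in these data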;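 further: 100% = response to 3 µM Δ7-dafachronic acid high control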
ssDAF-12 act – S. stercoralis DAF-12 activation, primary screen. activation, % at 6.8 µM. HEK293 ssDAF-12/GRIP1 lit1-tk-luc reporter, luminescence; % of 3 µM dafachronic acid response. 370,000 compounds, 1% hits;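 active means activation above the mean over all tested compounds plus 3 SD, cut at about 0.9% in these data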;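 further: 0% = DMSO-only wells and 100% = 3 µM delta7-dafachronic acid wells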
DAX1 inh-2 – inhibits human nuclear receptor DAX1 | P51843 | inhibition, % at 6.75 µM | 340,000 compounds, 0.99% hits | HEK293 Gal4-DAX1 luciferase reporter, luminescence;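 active means inhibition above the mean over all tested compounds plus 3 SD, cut at about 4.2% in these data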;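 further: 0% = DAX1-transfected cells with DMSO and 100% = empty-vector control cells with DMSO; inhibition shows as a rise in luminescence from relieved DAX1 repression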
Target sequence (P51843 207-470 limits assumed): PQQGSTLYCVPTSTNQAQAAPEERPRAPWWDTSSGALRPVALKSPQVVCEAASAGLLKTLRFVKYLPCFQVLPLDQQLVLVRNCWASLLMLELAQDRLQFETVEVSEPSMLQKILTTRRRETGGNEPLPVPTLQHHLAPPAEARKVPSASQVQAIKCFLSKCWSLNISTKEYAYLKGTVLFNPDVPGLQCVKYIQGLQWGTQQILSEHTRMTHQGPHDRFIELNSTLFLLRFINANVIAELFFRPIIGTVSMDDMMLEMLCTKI
AHR act confirm – confirmation of human aryl hydrocarbon receptor activators. shares compounds with AHR act. human cells, AHR-responsive luciferase reporter, luminescence. activation, % at 9 µM. 2,300 compounds, 87% hits. AID 2845; in the data active means activation above about 49%;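 further: HepG2 hepatoma cells carrying a DRE-driven firefly luciferase reporter; 0% = vehicle wells and 100% = reference agonist wells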
PXR act counter – PXR activation, counter-screen for AHR activators; shares compounds with AHR act; AID 434939; 2,300 compounds, 88% hits; activation, % at 11.6 µM; cell-based PXR reporter, luciferase luminescence; in the data active means activation above about 11%;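 further: human hepatoma DPX-2 cells expressing full-length human PXR; 0% = DMSO and 100% = reference agonist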
DAX1 conf – confirmation of human DAX1 (NR0B1) inhibitors; shares compounds with DAX1 inh-1; HEK293T StAR-promoter luciferase reporter, SF-1/DAX-1 repression; inhibition, % at 6.8 µM; 2,400 compounds, 87% hits;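 active means inhibition above the average of every tested compound plus 3 SD, cut at about 3.8% in these data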;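 further: 0% = DAX-1 cells with DMSO and 100% = no DAX-1 control cells with DMSO; active compounds raise luminescence by relieving repression of the StAR reporter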
SF1 AF2mut Luc – nonselective inhibitor or artifact in SF-1 mutant DAX1 counter-screen | shares compounds with DAX1 inh-1 | HEK293 StAR-luciferase, SF-1 AF2 mutant, luminescence | inhibition, % at 6.8 µM | 2,400 compounds, 78% hits | AID 652136;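 active means inhibition above the mean of all tested compounds plus 3 SD, cut at about 3% in these data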;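 further: 0% = DAX-1 transfected cells with DMSO and 100% = cells without DAX-1 with DMSO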
LXRb hcDAF ctr – LXR-beta agonism as hcDAF-12 counter-screen; AID 743027; activation, % at 6.8 µM; shares compounds with hcDAF12 agonist; 3,400 tested, under 10 active; HEK293 Gal4-LXR tk-luc reporter, luminescence, 24 h; normalized: DMSO 0%, positive control 100%;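 active means mean percent activation of the reporter above a cutoff set as the average over tested compounds plus their standard deviation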
Target sequence (P55055 whole entry, looked up, the tested form may be a part): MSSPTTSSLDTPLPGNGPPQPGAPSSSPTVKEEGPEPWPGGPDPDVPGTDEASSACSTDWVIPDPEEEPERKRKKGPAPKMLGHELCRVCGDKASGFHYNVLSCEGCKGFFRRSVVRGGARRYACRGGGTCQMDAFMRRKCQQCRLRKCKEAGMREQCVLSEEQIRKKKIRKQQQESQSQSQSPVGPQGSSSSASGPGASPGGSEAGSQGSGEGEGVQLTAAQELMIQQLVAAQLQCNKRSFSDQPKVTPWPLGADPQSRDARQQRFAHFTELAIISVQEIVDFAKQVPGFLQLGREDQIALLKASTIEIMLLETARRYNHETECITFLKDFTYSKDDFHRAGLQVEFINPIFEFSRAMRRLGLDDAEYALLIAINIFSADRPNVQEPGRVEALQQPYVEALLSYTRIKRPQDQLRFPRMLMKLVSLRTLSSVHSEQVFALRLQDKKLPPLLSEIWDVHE
hcDAF12 ag – confirmation of H. contortus DAF-12 agonists; shares compounds with hcDAF12 agonist; HEK293 hcDAF-12 lit1-tk-luc reporter, luminescence; % of Δ7-dafachronic acid response; activation, % at 6.8 µM; 3,400 compounds, 61% hits; AID 743032;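 active means mean activation across triplicate tests above the threshold derived from the earlier primary screen, cut at about 5.5% in these data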;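 further: 0% = DMSO only wells and 100% = 3 µM Δ7-dafachronic acid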
hgDAF12 ag – confirmation of H. glycines DAF-12 agonists; activation, % at 6.8 µM; HEK293 GAL4-hgDAF12 luciferase reporter, agonist mode; percent of butyrate response; shares compounds with hgDAF-12 ag; 3,300 compounds, 80% hits;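 active means mean activation over triplicate wells above the hit cutoff derived from the earlier primary screen, cut at about 11% in these data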;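 further: 0% = DMSO low control and 100% = 2 mM sodium butyrate high control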
LXRb DAF12 ctr – counter-screen for DAF-12 agonists: agonists of human LXR-beta. activation, % at 6.8 µM. HEK293 Gal4-LXR luciferase reporter, 24 h. shares compounds with hgDAF-12 ag. 3,300 tested, under 10 active;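 active means mean activation of the triplicate above a set limit carried over from the primary screen, none filed active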
Numbers without * were called inactive; . = no result shown.

SMILES	AHR act	hgDAF-12 ag	DAX1 inh-1	hcDAF12 agonist	ssDAF-12 act	DAX1 inh-2	AHR act confirm	PXR act counter	LXRb hcDAF ctr	hcDAF12 ag	hgDAF12 ag	LXRb DAF12 ctr	others
Cc1ccc2nc(-c3ccc(NC(=O)C4CCCO4)cc3)[nH]c2c1 (stereo not drawn)	-9	9	7.3*	7.7*	1	-1	.	.	2	5	.	.	DAX1 conf=12*;SF1 AF2mut Luc=6.2*
Cc1ccccc1S(=O)(=O)N1CCCc2nc(C)c(C)cc21	.	1	0	-2	-1	.	.	.	.	.	.	.
Cc1ccc(C(=O)OCc2cc(=O)n3ccsc3n2)s1	-1	5	-1	0	-1	-1	.	.	.	.	.	.
COc1ccccc1N=Cc1nc(-c2ccccc2)oc1OC(C)=O	16	1	0	3	0	2	.	.	.	.	.	.
O=C1NC(=Nc2ccccc2)S/C1=C/c1cccs1	116*	15*	1	3	0	3	120*	32*	.	.	10	0
O=S1(=O)CC2c3ccc(F)cc3CN2CN1Cc1ccc(F)cc1 (stereo not drawn)	.	2	0	1	0	.	.	.	.	.	.	.
COc1ccccc1NC(=O)c1coc(=O)c(Br)c1	2	-1	1	0	0	.	.	.	.	.	.	.
Oc1c(-c2cc(-c3ccco3)[nH]n2)ccc2ccccc12	116*	20*	3.6*	13*	2.6*	4	149*	13*	2	15*	25*	1
Oc1ccccc1-c1cc(-c2ccccc2Cl)[nH]n1	96*	25*	8.6*	19*	4.0*	1	115*	18*	2	15*	27*	1	DAX1 conf=19*;SF1 AF2mut Luc=11*
C=CCNc1nc(C(=O)OC(C)C(=O)c2ccc(C)cc2)cs1 (stereo not drawn)	-1	6	3	1	0	2	.	.	.	.	.	.
S=C(NN=C(c1ccccc1)c1ccccn1)N(Cc1ccccn1)Cc1ccccn1	.	-9	-7	-4	-2	-5	.	.	.	.	.	.
O=C(Nc1ccccc1C(=O)N/N=C/c1ccncc1)c1ccccc1	101*	14*	0	3	0	-2	41	37*	.	.	12*	0
Cc1cc2c([nH]c3ccccc32)c2c1OC(C)(C)C=C2	102*	14*	4.2*	2	1.1*	5.0*	119*	72*	.	.	11*	0
COc1cccc(Nc2nc(-c3cccnc3)cs2)c1	108*	14*	2	13*	1.7*	4.4*	127*	13*	1	8.2*	17*	1
N/C(=N\OC(=O)c1cc(Cl)ccc1Cl)c1ccccn1	122*	18*	3	17*	2.2*	-1	64*	17*	2	16*	21*	1
COc1cccc(/C=N/NC(=O)c2cc3c(OC)c(OC)ccc3[nH]2)c1OC	.	0	-3	-3	-1	-2	.	.	.	.	.	.
Fc1ccc2nc(Nc3nc4cc5c(cc4s3)OCCO5)sc2c1	103*	15*	4.2*	2	1.5*	1	52*	-6	.	.	5	1
CC(=O)Oc1ccccc1/C=C/c1ccc2ccccc2[n+]1C	111*	13*	2	6.0*	1.9*	4	21	14*	.	.	11*	0
c1ccc(Nc2nc(-c3cccnc3)cs2)nc1	166*	18*	5.8*	10*	0	1	74*	41*	2	8.1*	20*	1	DAX1 conf=7.5*;SF1 AF2mut Luc=6.3*
N#C/C(=C\c1ccc(N2CCOCC2)c([N+](=O)[O-])c1)c1nc2ccccc2[nH]1	34	3	0	-1	-2	-2	.	.	.	.	.	.
O=c1c(-c2ccco2)nc2ccccc2n1C(c1ccccc1)c1nc2ccccc2[nH]1 (stereo not drawn)	.	16*	4.7*	5	0	.	.	.	.	.	10	0	DAX1 conf=3;SF1 AF2mut Luc=2
Cc1ccc(CNc2nc(N)c([N+](=O)[O-])c(NCCO)n2)cc1	2	0	0	-2	-2	1	.	.	.	.	.	.
CN(C)CCCNC(=O)c1c(N)[nH]c(C(=O)c2ccc(Br)cc2)c1-c1ccc(Br)cc1	.	0	3	0	-1	.	.	.	.	.	.	.
O=C(O)c1ccc(N/N=C/c2ccc(-c3ccccc3Cl)o2)cc1	4	24*	9.2*	9.8*	1.3*	-1	.	.	2	12*	12*	1	DAX1 conf=26*;SF1 AF2mut Luc=11*
Nc1c(Cl)ncnc1N/N=C/c1cccc(O)c1	6	-1	0	-1	-2	2	.	.	.	.	.	.
CCC1CCCCN1CCCNC(=O)c1ccc(N2CCCC2=O)cc1 (stereo not drawn)	0	0	-1	1	-1	1	.	.	.	.	.	.
Cc1ccsc1C(=O)OCC(=O)NC1CCCC1	0	5	2	5	0	2	.	.	.	.	.	.
O=C(Nc1cccnc1)c1ccccc1Oc1ccccc1	16	3	-1	3	0	-1	.	.	.	.	.	.
COc1cccc(NC(=O)c2ccc3c(c2)OCO3)c1	134*	14*	3	7.1*	2.8*	0	35	26*	1	8.2*	17*	1
